LAP4 TOR yeast: modulators of LAP4-GFP expression in yeast, primary screen, S. cerevisiae, multiplex flow cytometry, MLPCN library | 3 h; median GFP as percent of DMSO wells | GFP response vs DMSO, % at 10 µM | 320,000 tested, 0.34% active;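 active = GFP response vs DMSO above a set limit, about the screen mean plus 3 SD, cut at about 150% in these data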
RPL19A TOR yeast: RPL19A-GFP expression modulators in yeast, primary screen, cell-based, S. cerevisiae, multiplex flow cytometry, MLPCN | S. cerevisiae RPL19A-GFP strain, 3 h; stronger effect = lower value | percent response vs DMSO, % at 10 µM | 330,000 tested, 0.3% active;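 active = percent response vs DMSO below 50%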;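 also: median channel GFP fluorescence of the barcoded RPL19A-GFP strain; ratio of sample median GFP to plate DMSO average so 100% = DMSO; lower means less RPL19A-GFP as with rapamycin TOR inhibition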
VLA-4 inh: inhibition in human VLA-4 binding assay, primary screen, VLA-4 allosteric modulator project, MLPCN library, flow cytometry, VLA-4 expressing cells; ligand binding flow cytometry; inhibition, % (about 7 µM as worked out from the volumes in the protocol); 330,000 tested, 0.2% active; AID 2557, 2010; in the data active = inhibition above about 50%
Target sequence (P13612 whole entry, looked up): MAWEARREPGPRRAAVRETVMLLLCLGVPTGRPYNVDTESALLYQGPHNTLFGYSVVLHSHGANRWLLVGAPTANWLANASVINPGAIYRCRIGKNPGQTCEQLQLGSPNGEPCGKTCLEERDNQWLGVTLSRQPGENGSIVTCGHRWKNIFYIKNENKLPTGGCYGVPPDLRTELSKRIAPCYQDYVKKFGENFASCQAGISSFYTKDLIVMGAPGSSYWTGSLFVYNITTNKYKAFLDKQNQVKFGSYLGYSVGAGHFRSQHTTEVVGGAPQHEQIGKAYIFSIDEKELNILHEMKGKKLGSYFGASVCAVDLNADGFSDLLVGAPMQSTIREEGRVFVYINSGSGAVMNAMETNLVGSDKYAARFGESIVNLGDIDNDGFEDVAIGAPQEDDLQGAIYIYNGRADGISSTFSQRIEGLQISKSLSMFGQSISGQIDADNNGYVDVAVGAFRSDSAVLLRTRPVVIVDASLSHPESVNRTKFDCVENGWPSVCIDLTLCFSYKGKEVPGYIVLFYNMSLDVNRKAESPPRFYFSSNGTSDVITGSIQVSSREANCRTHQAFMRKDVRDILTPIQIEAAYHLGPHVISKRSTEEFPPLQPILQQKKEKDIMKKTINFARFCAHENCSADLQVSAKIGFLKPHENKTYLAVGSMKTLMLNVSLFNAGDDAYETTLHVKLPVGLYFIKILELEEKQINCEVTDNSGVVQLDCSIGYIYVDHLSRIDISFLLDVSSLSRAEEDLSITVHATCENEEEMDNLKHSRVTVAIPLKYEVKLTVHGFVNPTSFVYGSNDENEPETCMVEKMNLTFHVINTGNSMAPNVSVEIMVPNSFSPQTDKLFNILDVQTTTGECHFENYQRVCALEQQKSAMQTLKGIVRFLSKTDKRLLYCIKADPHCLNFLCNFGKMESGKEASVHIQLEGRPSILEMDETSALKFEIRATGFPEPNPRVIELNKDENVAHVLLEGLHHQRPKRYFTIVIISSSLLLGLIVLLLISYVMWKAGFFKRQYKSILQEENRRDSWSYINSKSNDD
CIT2-GFP yeast: modulators of CIT2-GFP expression in yeast, primary screen, S. cerevisiae, GFP fusion, multiplex flow cytometry, MLPCN library | S. cerevisiae CIT2-GFP strain, 3 h; 100 means same as DMSO wells | GFP response vs DMSO, % at 10 µM | 320,000 tested, 0.065% active | AID 2029, 2009;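 active = GFP response relative to DMSO above a set limit, near the screen mean plus 3 SD, cut at about 150% in these data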;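 also: ratio of well median GFP fluorescence to mean of DMSO wells on the plate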
AGP1-GFP MLPCN: modulators of AGP1-GFP expression in yeast TOR pathway, primary screen, cell-based, multiplex flow cytometry, S. cerevisiae, MLPCN library | 3 h; GFP as percent of DMSO wells | 320,000 tested, 0.02% active | AID 2066, 2009 | GFP response vs DMSO, % at 10 µM;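 active = GFP response relative to DMSO above a set limit, near screen average plus 3 SD, cut at about 150% in these data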;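 also: median GFP channel fluorescence of the gated AGP1 strain per well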
MEP2-GFP yeast: modulators of MEP2-GFP levels in yeast, primary screen, S. cerevisiae, multiplex flow cytometry, MLPCN library. 330,000 tested, 0.51% active. S. cerevisiae MEP2-GFP strain, 3 h; 100% = DMSO control level. GFP response vs DMSO, % at 10 µM;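 active = GFP response versus DMSO above a set limit, roughly screen mean plus 3 SD, cut at about 180% in these data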;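 also: median GFP fluorescence of the barcode-gated MEP2-GFP cells per well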
LAP4 cherry2: LAP4-GFP expression modulators in yeast, confirmation, cell-based, second cherry pick, flow cytometry; shares compounds with LAP4 TOR yeast; S. cerevisiae LAP4-GFP strain, 3 h; GFP response vs DMSO, % at 10 µM; 590 tested, 20% active; AID 2621, 2010;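 active = GFP signal as percent of the solvent control above about 150%, meaning raised reporter expression, limit read from the data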;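 also: ratio of well median GFP fluorescence to plate DMSO mean so 100% = DMSO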
MEP2 cherry2: modulators of MEP2-GFP levels in yeast, confirmation, S. cerevisiae, flow cytometry GFP, second cherry picks | shares compounds with LAP4 TOR yeast | S. cerevisiae MEP2-GFP strain, 3 h | GFP response vs DMSO, % at 10 µM | 590 tested, 10% active;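 active = GFP signal above 150% of the solvent control wells, that is a rise of more than half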;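 also: median channel GFP fluorescence of all gated yeast cells per well; ratio of median GFP to plate DMSO average so 100% = DMSO level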
RPL19A GFP CP2: RPL19A-GFP modulators in TOR pathway yeast, confirmation, cell-based, S. cerevisiae, flow cytometry, second cherry pick; 590 tested, 3% active; AID 2623, 2010; shares compounds with LAP4 TOR yeast; S. cerevisiae RPL19A-GFP strain, 3 h; stronger effect = lower value; 100% means same as DMSO wells; GFP response vs DMSO, % at 10 µM;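 active = under 65% GFP response relative to DMSO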;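 also: median GFP channel fluorescence per well over the all cells gate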
CIT2-GFP pick2: modulators of CIT2-GFP expression in yeast, confirmation, flow cytometry, second cherry pick, single plex; shares compounds with LAP4 TOR yeast; S. cerevisiae CIT2-GFP strain, 3 h; DMSO control wells read 100%; GFP response vs DMSO, % at 10 µM; 590 tested, 8% active; AID 2624, 2010;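 active = GFP response vs DMSO above about 150%, limit read from the data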;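 also: median green fluorescence per well over all gated yeast cells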
AGP1-GFP pick2: AGP1-GFP expression modulators, hit retest, confirmation, cell-based, flow cytometry, S. cerevisiae, cherry pick set 2. shares compounds with LAP4 TOR yeast. S. cerevisiae AGP1-GFP strain, 3 h. percent response vs DMSO, % at 10 µM. 590 tested, under 10 active;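 active = over 150 percent of DMSO response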;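 also: median GFP channel fluorescence over all cells without mother daughter split; sample median GFP divided by mean DMSO control so 100% equals DMSO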
Yeast autofluor: compound autofluorescence in yeast s288c, dose response, artefact control for yeast TOR pathway GFP screen, s288c strain. fluorescence change (kMESF span) at 33 µM. 610 tested, under 10 active. shares compounds with LAP4 TOR yeast. S. cerevisiae s288c, 520 nm autofluorescence, flow cytometry, 3 h; stronger effect = higher value; zero means same as solvent-only cells;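 active = fluorescence span over the dose series, or activity score, above about 33, limit read from the data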
An asterisk follows results filed as active; i = inactive; . = not tested or not shown; + = active, no number. This is a sample that favours compounds with a hit; in the whole collection about 1.1% have one here.

SMILES	LAP4 TOR yeast	RPL19A TOR yeast	VLA-4 inh	CIT2-GFP yeast	AGP1-GFP MLPCN	MEP2-GFP yeast	LAP4 cherry2	MEP2 cherry2	RPL19A GFP CP2	CIT2-GFP pick2	AGP1-GFP pick2	Yeast autofluor
O=C(Nc1ccc(Nc2ccccc2)cc1)c1ccc(Cl)cc1	118	99	-2	105	101	105	.	.	.	.	.	.
O=C1Nc2ccccc2/C1=C/c1cccnc1	101	102	6	104	97	112	.	.	.	.	.	.
C/C(=N\NC(=O)c1cc2ccccc2cc1O)c1ccccn1	216*	97	9	97	101	119	.	.	.	.	.	1.6
O=C(Nc1ccc(NC(=O)c2cc3ccccc3o2)cc1)c1ccco1	93	106	1	101	98	105	.	.	.	.	.	0.3
Nn1c(SCC(=O)Nc2ccccc2F)nnc1-c1cccs1	99	101	13	109	111	99	.	.	.	.	.	.
O=C(O)c1ccc(Oc2c(C(F)(F)F)oc3cc(O)ccc3c2=O)cc1	92	56	5	90	57	164	104	103	97	99	98	.
COc1cccc(/C=C2\C(=O)N(c3cccc(C)c3)C(=O)c3ccccc32)c1	154*	96	-4	74	94	96	.	.	.	.	.	0
O=C(Nc1ccccc1[N+](=O)[O-])C1COc2ccccc2O1 (stereo not drawn)	116	108	9	101	100	112	.	.	.	.	.	.
COc1ccc2c(/C=C/c3cc[n+](C)cc3)c[nH]c2c1	150*	116	i	210*	117	207*	.	.	.	.	.	5.7
COc1ccc(-n2nc(C(=O)N(C)C)nc2-c2ccccc2)cc1	86	93	17	93	89	100	.	.	.	.	.	.
CC(C)[C@@]1(c2ccccc2)ON(c2ccccc2C(F)(F)F)C1=O	110	99	23	105	100	94	105	96	102	104	97	-0.2
CC1=NOC(=O)/C1=C\c1ccc(-c2cc(Cl)ccc2Cl)o1	167*	89	19	111	55	94	.	.	.	.	.	1.5
CC(C)(O)C#Cc1ccc(CN2CCN(C3CCCC3)C(CCO)C2)cc1 (stereo not drawn)	169*	86	-1	89	110	93	99	105	100	103	100	.
C=CCn1c(C)c(C(C)=O)c(N2CCOCC2)nc1=S	93	65	-2	106	28	162	99	98	99	110	95	.
O=C(Cc1ccc(Cl)cc1)NNC(=S)NC(=O)c1cccs1	199*	109	16	108	113	104	.	.	.	.	.	1.1

Source: PubChem BioAssay (NMMLSC)
